From PubChem BioAssay AID463173 (ICCB-Longwood Screening Facility, Harvard Medical School, 2010)
Among all 52,000 compounds or so, about 4,300 (8.3%) were called active. The sample holds actives, similar compounds and a random draw of the others, so the mix is not that of the screen. Values without a mark were called inactive. Rule as the data show it: active = survival mostly below about 52% (no sharp cut-off); inactive = mostly above about 56%.

tested on: DeltatarO mutant; test: growth inhibition of S. aureus wild type versus tarO mutant, primary screen, teichoic acid synthesis inhibitors, RN4220, OD600 (AID 463173); conditions: OD600, 18 h, active compounds read low, screened at 18.75 µg/mL (by protocol)

Compound	survival
CCc1cccc(C)c1NC(=O)CSc1nc2ccccc2nc1N1CCOCC1	81%
COc1ccc(-c2nnc(SCC(=O)NCc3ccc(C)cc3)nc2-c2ccc(OC)c(OC)c2)cc1OC	76%
CCc1ccc(CNC(=O)CSc2cc(=O)n(CC)c3ccccc23)cc1	87%
CCSc1ncc(Cl)c(C(=O)Nc2sc3c(c2C(=O)NCCCOC)CCCC3)n1	108%
CN1C(=O)Cc2cc(S(=O)(=O)CCC(=O)N3CCN(c4cccc(Cl)c4)CC3)ccc21	62%
COCCNC(=O)C1CCN(C(=O)c2cc3sccc3n2Cc2ccc(Cl)cc2)CC1	110%
CCOC(=O)c1c(NC(C)=O)sc2c(NC(C)=O)cccc12	69%
O=C(CN1C(=O)COc2ccc(S(=O)(=O)N3CCCCCC3)cc21)N1CCN(c2cccc(Cl)c2)CC1	95%
CCCOc1cccc(C(=O)Nc2cc(-c3nc4ccccc4[nH]3)ccc2C)c1	56% (active)
CC1=C(C(=O)NCc2cccc(F)c2)C2(CCCCC2)OC1=O	37% (active)
CCCS(=O)(=O)c1ncc(Cl)c(C(=O)N(Cc2ccccc2)Cc2ccco2)n1	40% (active)
Cc1ccc(NC(=O)c2ccc(=O)n(CC(=O)Nc3cccc(C)c3)n2)cc1	72%
CC(=O)c1ccc(NC(=O)CC2Nc3cccc4cccc(c34)NC2=O)cc1 (stereo not drawn)	72%
Cc1ccc(Nc2nc3nonc3nc2Nc2cccc(C(F)(F)F)c2)cc1Cl	-1% (active)
CC1C(=O)CCNC1c1ccccc1 (stereo not drawn)	65%
CCN(CC)CCNC(=O)c1[nH]c2ccccc2c1Sc1ccc(Cl)cc1	45%
CCCCNC(=O)CSc1nc2n[nH]c(C)c2c(=N)n1-c1ccccc1CC	89%
CCN(C(=O)CSc1nc(-c2ccccc2)no1)c1ccccc1	79%
Cc1cccc(C)c1NC(=O)c1nc(S(C)(=O)=O)ncc1N(Cc1ccc(F)cc1)Cc1ccco1	46%
CC(=O)Nc1ccc(NC(=O)C(c2ccccc2)N2Cc3ccccc3C2=O)cc1 (stereo not drawn)	119%
Cn1c(=O)[nH]c(=O)c2[nH]c(NCCO)nc21	80%
COc1ccc(NC(=O)C2Cc3ccccc3N2C(=O)c2ccccc2)c(OC)c1 (stereo not drawn)	80%
CS(=O)(=O)N1CCN(S(=O)(=O)c2ccccc2)CC1	104%
CC(=O)Nc1cc(C(=O)NCc2ccc(F)cc2)ccc1Sc1ccc(C)cc1	94%

Compound	survival
COC(=O)CNC(=O)c1cc2sccc2n1Cc1ccccc1	97%
CCCCN1CC(c2nc3ccccc3n2CCCCOc2ccc(C)cc2C)CC1=O (stereo not drawn)	13% (active)
Cc1ccc(C)c(Oc2nc3c(c(=O)n(C)c(=O)n3C)n2Cc2ccccc2)c1	32% (active)
CCc1ccc(NC(=O)Cn2c(=O)c3cccn3c3ccccc32)cc1	56%
COc1ccc(-c2cc(C(=O)NCc3ccc(C)cc3)c3cc(C(C)C)ccc3n2)cc1	76%
CCC(C)NC(=O)c1cn(CC)c2ccc(S(=O)(=O)N3CCCCC3)cc2c1=O (stereo not drawn)	84%
COc1ccc(CNC(=O)C2CCCN(C(=O)c3cnn(-c4ccc(F)cc4)c3-n3cccc3)C2)cc1 (stereo not drawn)	86%
CCC1CCCCN1CCCNC(=O)c1[nH]c2ccccc2c1Sc1ccc(Cl)cc1 (stereo not drawn)	-1% (active)
Cc1cccc(C(=O)Nc2cccc(C(=O)OCc3cc(=O)n4nc(C(C)C)sc4n3)c2)c1	113%
CC(C)c1ccc2oc(-c3ccc(Cl)c(NC(=O)Cc4ccccc4)c3)nc2c1	116%
COc1ccccc1CNS(=O)(=O)c1cnc(N)nc1	89%
CC(C)(C)c1ccc(S(=O)(=O)Nc2ccc(O)c(Sc3nc4ccccc4s3)c2)cc1	-4% (active)
Cc1ccc(C)c(NC(=O)CCn2nc(C)c3c(C)n(-c4ccccc4)nc3c2=O)c1	37% (active)
O=C(CN1CCC(C(=O)c2ccc(F)cc2)CC1)Nc1ccccc1	83%
CCCCn1c(=NC(=O)c2cc3ccccc3o2)c(C(=O)OCC)cc2c(=O)n3ccccc3nc21	107%
Cc1c(Cl)cccc1NC(=O)NCCOCCn1c(=O)oc2ccccc21	51%
COc1cccc(C(=O)N2CCN(CCc3ccncc3)CC2)c1	87%
Fc1ccc(NCc2ccccc2-c2nnc(-c3ccccc3Cl)o2)cc1Cl	77%
CC(=O)c1cccc(NC(=O)c2nc(-c3ccccc3)n(-c3cccc(Cl)c3)n2)c1	68%
COc1ccc(OC)c(NC(=O)c2nc(S(=O)(=O)Cc3ccc(F)cc3)ncc2Cl)c1	-5% (active)
CCOc1ccc(C(=O)Nc2ccc3oc(-c4ccc5ccccc5c4)nc3c2)cc1	74%
Cc1ccccc1OCC(=O)Nc1ccc(-c2nc3ncccc3o2)cc1	60%
Cc1c(CN(C)C(=O)c2cc(-c3ccccc3)nc3ccc(Br)cc23)cnn1C	30% (active)
CCN1C(=O)CC(n2c(C)nc3ccccc32)C1=O (stereo not drawn)	96%

Compound	survival
COc1ccc(C(=O)Nc2nc3n(n2)C(c2ccc(Cl)cc2)C=C(c2ccccc2)N3)cc1OC (stereo not drawn)	59%
Cc1cc(C)c(NC(=O)CN2C(=O)CCSc3ccc(S(=O)(=O)N4CCCC4)cc32)c(C)c1	84%
Cc1ccc(NC(=O)c2c3c(nc4ccccc24)C(=O)N(C2CCCCC2)C3)cc1F	102%
CCN1CCc2c(sc(NC(=O)CSc3ccccc3)c2-c2nc3ccccc3s2)C1	-5% (active)
CCOc1ccccc1Nc1sc(C(=O)c2ccccc2)c(N)c1C(=O)Nc1ccccc1	102%
Cc1ccc(-n2nc(C)c3c(C(=O)Nc4ccc(Br)c(C)c4)cc(C)nc32)cc1	101%
CN(C)c1ccc(/C=C/c2noc(-c3ccccc3O)n2)cc1	86%
Cc1ccc(-n2nnnc2CNC(=O)c2cc(C(F)(F)F)cc(C(F)(F)F)c2)cc1C	0% (active)
O=C(c1ccc(-n2cnnn2)cc1)N(C1CCCCC1)C1CCCCC1	93%
Cc1cccc(Cn2c(C)c(C)c3cc(C(=O)NCc4ccco4)ccc32)c1	94%
CCC(=O)N(CCC(c1ccccc1)c1ccc2c(c1)OCO2)Cc1ccc(OC(C)C)cc1 (stereo not drawn)	0% (active)
CCOc1ccc(C2C(C(=O)OC)=C(C)NC3=C2C(=O)c2ccccc23)cc1OC (stereo not drawn)	48%
CCOc1ccc(NC(=O)c2cc(=O)c3cc(CC)ccc3o2)cc1	57%
COCCN1Cc2cccc(C(=O)Nc3ccc(C(=O)OC)cc3)c2C1=O	82%
O=C1CN(C(=O)Cc2ccc(F)cc2)C(c2ccccc2)c2cc(Br)ccc2N1 (stereo not drawn)	58%
O=C(CC1C(=O)N(c2ccccc2)C(=O)N1CCC1=CCCCC1)Nc1ccc(F)cc1 (stereo not drawn)	48%
CCOc1ccc(NC(=O)CCS(=O)(=O)c2ccc3nc(C)sc3c2)cc1	55%
CCC(C(=O)NC1CCCCC1)n1c(SCc2ccc(F)cc2)nc2ccncc21 (stereo not drawn)	73%
O=c1oc(-c2cccc3ncccc23)nn1Cc1ccccc1F	102%
COc1ccc(NC(=O)c2c(NC(=O)Cc3ccccc3)sc3c2CCCC3)cc1	124%
CCC(=O)N1CCc2cc(CNS(=O)(=O)c3ccc(NC(=O)CC(C)C)cc3)ccc21	86%
Cc1cc(OC(C)C(=O)Nc2sc3c(c2C(N)=O)CCCC3)ccc1Cl (stereo not drawn)	59%
N#Cc1cnc(SCc2ccccc2)nc1N	39% (active)
Cc1cc(C)cc(C(=O)Nc2c(C(=O)Nc3ccccc3F)oc3ccccc23)c1	80%

Compound	survival
COC(=O)c1cc2oc(C)cc2n1CC(=O)Nc1ccc(OC)c(OC)c1	131%
Cc1cccc(CC(=O)Nc2ccc3nc(N4CCC(C)CC4)cc(C)c3c2)c1	4% (active)
CCc1nc2ccc(C(=O)NCCc3ccc(OC)c(OC)c3)cc2nc1CC	88%
CCc1ccc(NC(=O)CSc2nc(C)cc(COC)c2C#N)cc1	84%
CCOc1ccc(CCNC(=O)CCCc2nnc3n(CCCOC)c(=O)c4sccc4n23)cc1	91%
CCOC(=O)C1CCCN(C(=O)c2nn(-c3ccc(C)cc3)c(=O)c3c2c2ccccc2n3C)C1 (stereo not drawn)	90%
Cc1ccc2c(c1)N(CC(=O)NCCc1ccccc1)C(=O)CO2	45%
CCOC(=O)c1ccc(NS(=O)(=O)c2ccc3c(c2)OCCO3)cc1	74%
COc1ccc(CNC(=O)c2cnn(-c3ccc(OC)cc3)c2C2CCN(C(=O)OC(C)(C)C)CC2)cc1	74%
CCOc1ccc(-c2nonc2NC(=O)c2oc3cc(C)ccc3c2C)cc1OCC	87%
COc1cccc(-c2csc(N3CCN(C(=S)NCc4ccco4)CC3)n2)c1	91%
O=C(Nc1ccc(-c2nc3cc(NC(=O)c4ccccc4F)ccc3o2)cc1)c1ccccc1F	90%
CCOC(=O)C1=C(CS(=O)(=O)c2cccc(C(F)(F)F)c2)NC(=O)NC1c1cccc(OC)c1 (stereo not drawn)	48%
CCC12CN3CC(C)(CN(C1)C3c1ccccc1C)C2=O (stereo not drawn)	76%
O=C1OC(C(=O)Nc2cc(C(F)(F)F)ccc2Cl)Cc2ccccc21 (stereo not drawn)	56% (active)
CCOC(=O)c1ccc(N2C(=O)c3n[nH]c(-c4ccco4)c3C2c2cccc(F)c2)cc1 (stereo not drawn)	12% (active)
Cc1ccccc1Cn1c2ccccc2c2cnn(CC(=O)N3CCC(C)CC3)c(=O)c21	41%
CCOC(=O)N1CCC(NC(=O)c2ccc3c(c2)N(Cc2ccccc2C)C(=O)c2ccccc2S3=O)CC1 (stereo not drawn)	53%
CCCN(C(=O)c1cc2c(s1)-c1ccccc1OC2)c1ccc(C(C)C)cc1	-3% (active)
CC(C)CCNC(=O)C1CCN(C(=O)N2CCOc3ccc(Cl)cc32)CC1	52%
Cc1ccc(NC(=O)c2oc3ccc4c(c3c2C)C(=O)CC(C)(C)O4)c(C)c1	83%
